Test results taken from the supplement of paper PMC12067093, “Discovery and optimisation of a covalent ligand for TRIM25 and its application to targeted protein ubiquitination” (Chemical Science, 2025).
About 21,000 targets were measured; listed, in parts, are those with the largest changes and a random draw of the rest.

Compound: Cc1cc(ccc1-c1ccccc1)C(=O)N1CCCN(CC1)C(=O)CCl [compound 10]
Assay: probe-labelled cysteine peptide fold change vs DMSO (competition) (log2 fold change); higher = less target engagement (more negative = stronger competition)
Conditions: THP-1, incubation time: 4 h
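Note: competitive profiling in live THP-1 cells: cysteine peptides tagged with an iodoacetamide desthiobiotin (IA-DTB) probe, intensity after compound treatment relative to DMSO-treated cells.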

UniProt Q9NP73, sequence (Q9NP73 whole entry): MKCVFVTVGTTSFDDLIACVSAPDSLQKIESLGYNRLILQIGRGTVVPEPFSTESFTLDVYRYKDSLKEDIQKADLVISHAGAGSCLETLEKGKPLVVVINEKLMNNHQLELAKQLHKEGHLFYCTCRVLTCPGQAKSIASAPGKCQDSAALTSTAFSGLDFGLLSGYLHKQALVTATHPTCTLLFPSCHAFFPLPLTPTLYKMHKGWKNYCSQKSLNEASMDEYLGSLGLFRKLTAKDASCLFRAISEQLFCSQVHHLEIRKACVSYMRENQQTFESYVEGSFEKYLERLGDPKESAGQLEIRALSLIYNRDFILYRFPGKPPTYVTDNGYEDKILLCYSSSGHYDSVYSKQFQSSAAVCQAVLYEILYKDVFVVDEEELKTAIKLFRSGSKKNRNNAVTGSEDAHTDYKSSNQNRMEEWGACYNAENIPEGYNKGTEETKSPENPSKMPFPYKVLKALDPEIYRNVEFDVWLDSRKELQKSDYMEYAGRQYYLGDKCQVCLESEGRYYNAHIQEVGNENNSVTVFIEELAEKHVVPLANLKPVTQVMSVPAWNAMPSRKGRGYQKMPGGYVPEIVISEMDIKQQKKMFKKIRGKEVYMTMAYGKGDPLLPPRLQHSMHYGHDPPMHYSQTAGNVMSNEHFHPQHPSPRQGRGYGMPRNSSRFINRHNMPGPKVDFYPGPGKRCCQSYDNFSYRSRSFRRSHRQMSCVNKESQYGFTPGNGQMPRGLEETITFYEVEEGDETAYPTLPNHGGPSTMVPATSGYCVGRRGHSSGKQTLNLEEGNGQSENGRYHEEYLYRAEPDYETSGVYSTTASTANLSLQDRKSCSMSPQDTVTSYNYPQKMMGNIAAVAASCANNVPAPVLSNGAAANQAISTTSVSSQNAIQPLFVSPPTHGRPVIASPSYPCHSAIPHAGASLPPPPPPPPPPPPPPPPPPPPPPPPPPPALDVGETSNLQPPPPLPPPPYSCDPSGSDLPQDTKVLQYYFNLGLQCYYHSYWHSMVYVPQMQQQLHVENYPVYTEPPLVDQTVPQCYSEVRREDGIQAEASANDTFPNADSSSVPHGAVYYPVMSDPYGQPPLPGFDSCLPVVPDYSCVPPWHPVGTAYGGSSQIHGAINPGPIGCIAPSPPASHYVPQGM
UniProt O43488, sequence (O43488 whole entry, looked up): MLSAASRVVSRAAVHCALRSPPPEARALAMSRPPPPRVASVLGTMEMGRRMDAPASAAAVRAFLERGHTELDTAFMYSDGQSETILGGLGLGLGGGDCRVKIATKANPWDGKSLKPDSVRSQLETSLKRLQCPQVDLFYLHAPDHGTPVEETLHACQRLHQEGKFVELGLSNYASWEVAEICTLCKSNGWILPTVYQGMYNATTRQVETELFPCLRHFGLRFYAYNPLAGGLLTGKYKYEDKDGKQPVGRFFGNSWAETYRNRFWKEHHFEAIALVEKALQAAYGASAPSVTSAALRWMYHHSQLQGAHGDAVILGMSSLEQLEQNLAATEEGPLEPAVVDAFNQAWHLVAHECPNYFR
UniProt Q9P2R3, sequence (Q9P2R3 whole entry, looked up): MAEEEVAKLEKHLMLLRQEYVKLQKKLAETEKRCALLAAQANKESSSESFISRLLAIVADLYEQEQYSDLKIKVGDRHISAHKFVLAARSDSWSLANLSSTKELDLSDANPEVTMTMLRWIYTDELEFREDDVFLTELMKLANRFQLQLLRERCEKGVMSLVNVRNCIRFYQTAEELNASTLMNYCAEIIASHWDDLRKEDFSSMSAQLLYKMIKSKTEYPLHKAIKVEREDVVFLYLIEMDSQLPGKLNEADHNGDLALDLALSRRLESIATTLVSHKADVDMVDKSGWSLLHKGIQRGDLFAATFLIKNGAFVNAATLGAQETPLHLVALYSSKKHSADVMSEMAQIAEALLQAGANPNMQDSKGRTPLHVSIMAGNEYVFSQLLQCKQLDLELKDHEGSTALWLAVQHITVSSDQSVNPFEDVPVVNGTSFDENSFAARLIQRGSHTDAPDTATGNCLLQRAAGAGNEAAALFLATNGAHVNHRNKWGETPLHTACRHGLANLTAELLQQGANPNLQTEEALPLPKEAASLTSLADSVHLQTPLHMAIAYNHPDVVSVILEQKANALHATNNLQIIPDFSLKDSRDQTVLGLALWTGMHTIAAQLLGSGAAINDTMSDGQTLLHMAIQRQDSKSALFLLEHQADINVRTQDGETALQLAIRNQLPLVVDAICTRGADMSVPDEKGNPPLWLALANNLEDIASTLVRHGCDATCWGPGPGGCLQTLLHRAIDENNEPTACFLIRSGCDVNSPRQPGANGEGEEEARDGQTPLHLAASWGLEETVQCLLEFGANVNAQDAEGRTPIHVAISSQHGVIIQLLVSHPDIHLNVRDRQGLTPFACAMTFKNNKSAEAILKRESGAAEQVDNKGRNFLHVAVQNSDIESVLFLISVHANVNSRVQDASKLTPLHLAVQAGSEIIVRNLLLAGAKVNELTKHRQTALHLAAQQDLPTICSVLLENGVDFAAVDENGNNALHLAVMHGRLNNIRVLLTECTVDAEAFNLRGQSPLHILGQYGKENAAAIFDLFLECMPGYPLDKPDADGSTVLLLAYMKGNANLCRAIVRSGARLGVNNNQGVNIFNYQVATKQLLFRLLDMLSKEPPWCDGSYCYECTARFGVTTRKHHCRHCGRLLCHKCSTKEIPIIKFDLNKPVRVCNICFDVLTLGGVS
UniProt O75891, sequence (O75891 whole entry, looked up): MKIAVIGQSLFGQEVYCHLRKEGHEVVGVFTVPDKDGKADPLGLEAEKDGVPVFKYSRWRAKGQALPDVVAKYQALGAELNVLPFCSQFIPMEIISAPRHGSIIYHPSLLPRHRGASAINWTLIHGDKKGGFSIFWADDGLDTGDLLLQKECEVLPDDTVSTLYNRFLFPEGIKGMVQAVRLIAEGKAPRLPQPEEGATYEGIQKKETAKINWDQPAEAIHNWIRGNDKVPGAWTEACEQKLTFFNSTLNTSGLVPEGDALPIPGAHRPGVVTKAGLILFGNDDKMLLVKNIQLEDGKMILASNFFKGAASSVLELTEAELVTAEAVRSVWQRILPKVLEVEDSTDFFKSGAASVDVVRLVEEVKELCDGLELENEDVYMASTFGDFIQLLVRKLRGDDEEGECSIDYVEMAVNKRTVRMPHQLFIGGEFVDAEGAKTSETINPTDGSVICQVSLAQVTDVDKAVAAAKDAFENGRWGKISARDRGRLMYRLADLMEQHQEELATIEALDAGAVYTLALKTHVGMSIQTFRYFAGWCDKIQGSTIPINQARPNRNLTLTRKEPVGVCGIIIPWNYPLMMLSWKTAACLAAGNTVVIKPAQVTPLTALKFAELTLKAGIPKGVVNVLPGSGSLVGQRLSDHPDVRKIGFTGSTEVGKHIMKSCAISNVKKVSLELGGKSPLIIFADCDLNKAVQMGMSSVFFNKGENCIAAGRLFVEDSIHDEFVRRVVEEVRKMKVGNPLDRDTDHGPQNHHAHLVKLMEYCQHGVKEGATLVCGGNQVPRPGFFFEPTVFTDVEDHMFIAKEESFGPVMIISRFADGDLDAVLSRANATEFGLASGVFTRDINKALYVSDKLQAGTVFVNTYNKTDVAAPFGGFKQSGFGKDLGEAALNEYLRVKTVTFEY
UniProt O60488, sequence (O60488 whole entry, looked up): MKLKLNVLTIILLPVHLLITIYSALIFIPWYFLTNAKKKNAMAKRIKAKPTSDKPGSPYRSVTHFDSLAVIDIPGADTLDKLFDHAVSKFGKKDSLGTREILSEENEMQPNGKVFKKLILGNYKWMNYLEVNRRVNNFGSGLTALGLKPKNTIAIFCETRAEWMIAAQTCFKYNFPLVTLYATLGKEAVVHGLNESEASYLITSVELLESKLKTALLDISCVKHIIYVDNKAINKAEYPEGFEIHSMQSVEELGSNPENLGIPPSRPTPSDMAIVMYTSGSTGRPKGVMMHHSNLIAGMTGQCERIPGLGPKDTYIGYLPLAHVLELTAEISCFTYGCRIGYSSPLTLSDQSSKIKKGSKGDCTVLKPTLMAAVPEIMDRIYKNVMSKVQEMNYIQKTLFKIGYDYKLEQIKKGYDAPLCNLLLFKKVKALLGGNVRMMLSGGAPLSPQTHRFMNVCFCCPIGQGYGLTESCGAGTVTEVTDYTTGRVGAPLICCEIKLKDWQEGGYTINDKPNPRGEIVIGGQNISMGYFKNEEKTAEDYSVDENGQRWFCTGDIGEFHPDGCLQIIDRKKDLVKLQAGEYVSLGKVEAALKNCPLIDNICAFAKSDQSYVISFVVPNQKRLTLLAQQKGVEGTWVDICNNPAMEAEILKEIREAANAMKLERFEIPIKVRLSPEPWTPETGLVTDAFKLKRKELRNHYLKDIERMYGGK
UniProt Q13740, sequence (Q13740 whole entry, looked up): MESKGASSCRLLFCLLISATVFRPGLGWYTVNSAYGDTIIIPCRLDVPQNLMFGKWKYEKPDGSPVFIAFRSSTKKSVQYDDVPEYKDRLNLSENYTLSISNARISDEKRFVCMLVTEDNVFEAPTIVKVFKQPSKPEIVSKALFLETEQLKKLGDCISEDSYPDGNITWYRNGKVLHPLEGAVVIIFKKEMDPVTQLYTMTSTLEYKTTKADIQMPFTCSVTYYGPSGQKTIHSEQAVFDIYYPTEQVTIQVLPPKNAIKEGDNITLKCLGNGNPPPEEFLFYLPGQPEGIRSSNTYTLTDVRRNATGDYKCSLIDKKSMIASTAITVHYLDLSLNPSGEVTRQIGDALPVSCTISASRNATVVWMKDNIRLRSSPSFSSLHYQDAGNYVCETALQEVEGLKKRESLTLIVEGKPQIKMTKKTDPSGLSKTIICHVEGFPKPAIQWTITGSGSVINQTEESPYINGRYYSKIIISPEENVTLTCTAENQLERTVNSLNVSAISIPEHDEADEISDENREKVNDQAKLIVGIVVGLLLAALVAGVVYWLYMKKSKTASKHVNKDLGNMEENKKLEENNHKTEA
UniProt O00244, sequence (O00244 whole entry, looked up): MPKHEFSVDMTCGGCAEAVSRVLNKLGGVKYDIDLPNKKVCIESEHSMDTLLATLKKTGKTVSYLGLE

Target | probe-labelled cysteine peptide fold change (10 µM) | probe-labelled cysteine peptide fold change (50 µM)
AP1G1_O43747_392_ELLYFLDSCEPEFK (UniProt O43747) | 0.183 | 0.273
ARHGAP25_P42331_448_CFLTSAFQGANSSK (UniProt P42331) | -0.526 | -1.52
ATP2A1_O14983_349_SLPSVETLGCTSVICSDK (UniProt O14983) | -0.0681 | -0.0742
ATP2B1_P20020_463+473_HLDACETMGNATAICSDK (UniProt P20020) | -0.241 | 0.05
ADAM10_O14672_530_DDSDCAR (UniProt O14672) | 0.552 | 1.2
AKR1A1_P14550_46_HIDCAAIYGNEPEIGEALKEDVGPGK (UniProt P14550) | -0.393 | -1.14
AKR7A2_O43488_132+156_RLQCPQVDLFYLHAPDHGTPVEETLHACQR (UniProt O43488) | -0.245 | -0.374
ANKRD11_Q6UB99_1339_ESACLPEK (UniProt Q6UB99) | -0.0313 | -0.174
ARRB2_P32121_126_KLGQHAHPFFFTIPQNLPCSVTLQPGPEDTGK (UniProt P32121) | -0.12 | -0.146
ARHGEF6_Q15052_530_IVVHCNNNQDFQEWLEQLNR (UniProt Q15052) | 0.0109 | 0.158
ANKFY1_Q9P2R3_389_TPLHVSIMAGNEYVFSQLLQCK (UniProt Q9P2R3) | 0.123 | 0.15
ATRX_P46100_1531_CPITTK (UniProt P46100) | -0.402 | -1.05
ATN1_P54259_851_APVECPSLGPVPHRPPFEPGSAVATVPPYLGPDTPALR (UniProt P54259) | -0.143 | -0.422
AIG1_Q9NVV5_6_MALVPCQVLR (UniProt Q9NVV5) | -0.836 | -1.35
ALAD_P13716_75_CVLIFGVPSR (UniProt P13716) | 0.166 | 0.185
ALG13_Q9NP73_86_ADLVISHAGAGSCLETLEK (UniProt Q9NP73) | -0.211 | -0.753
AKAP8_O43823_395_IQFACSVCK (UniProt O43823) | 0.0747 | -0.348
ANKRD50_Q9ULJ7_113_QALAFHFCK (UniProt Q9ULJ7) | 1.31 | 1.7
ACTR3_P61158_8+12_LPACVVDCGTGYTK (UniProt P61158) | -0.243 | -0.313
ALDH1L1_O75891_537_YFAGWCDK (UniProt O75891) | -0.0268 | -0.223
ATIC_P31939_101_VVACNLYPFVK (UniProt P31939) | 0.119 | 0.0511
ATP2B4_P23634_632_TVIEPMACDGLR (UniProt P23634) | -0.0204 | -0.262
ADAM9_Q13443_539_DCFIEVNSK (UniProt Q13443) | -0.0729 | -0.137
AIP_O00170_122_HCCGVAQMR (UniProt O00170) | -0.267 | -2.09
ALCAM_Q13740_270_CLGNGNPPPEEFLFYLPGQPEGIR (UniProt Q13740) | -0.0239 | 0.0758
ARFGEF1_Q9Y6D6_1729_QETSSLACGLR (UniProt Q9Y6D6) | -0.151 | 0.114
ATP2B1_P20020_547_TECALLGLLLDLKR (UniProt P20020) | -0.138 | -0.507
APBB1IP_Q7Z5R6_401_YLCCDDTR (UniProt Q7Z5R6) | -0.318 | -0.372

Target | probe-labelled cysteine peptide fold change (10 µM) | probe-labelled cysteine peptide fold change (50 µM)
ANLN_Q9NQW6_978_CQVNSSVEER (UniProt Q9NQW6) | 0.153 | 0.239
ATM_Q13315_2770_SGVLEWCTGTVPIGEFLVNNEDGAHKR (UniProt Q13315) | 0.0886 | -0.152
ASCC3_Q8N3C0_366_KAGEDLEVSEGLMCFDPK (UniProt Q8N3C0) | -0.217 | -0.375
ALDH3A2_P51648_226_DCDLDIVCR (UniProt P51648) | -0.0334 | -0.00592
ANKRD17_O75179_564_AGADIELGCSTPLMEAAQEGHLELVK (UniProt O75179) | 0.0101 | -0.0606
AFTPH_Q6ULP2_659_IFEACFPSILVPDAEEEVTSLK (UniProt Q6ULP2) | 0.0219 | -0.0706
ATM_Q13315_2323_KLDASCAANNPSLK (UniProt Q13315) | -0.12 | -0.242
ACSL4_O60488_420_GYDAPLCNLLLFKK (UniProt O60488) | -0.291 | -1.12
ANLN_Q9NQW6_1037_INLANCTSR (UniProt Q9NQW6) | -0.121 | -0.171
ARL6IP4_Q66PJ3-3_220_NCSASTSQER (UniProt Q66PJ3) | -0.274 | -0.819
APOOL_Q6UXV4_74_TATGCYIGWCK (UniProt Q6UXV4) | -0.823 | -1.75
AP2B1_P63010_565_PLISEETDLIEPTLLDELICHIGSLASVYHKPPNAFVEGSHGIHR (UniProt P63010) | 0.119 | -0.142
ATOX1_O00244_41_VCIESEHSMDTLLATLKK (UniProt O00244) | 0.237 | -0.215
AGL_P35573_126_VGADNHVLPLDCVTLQTFLAK (UniProt P35573) | 0.128 | 0.0379
ANKMY2_Q8IV38_390_LDVNSNCVNEEQPEAEVGISQK (UniProt Q8IV38) | -0.281 | -0.0242
ADK_P55263_160_SLIANLAAANCYKK (UniProt P55263) | -0.309 | -1.01
ALDOA_P04075_339_RALANSLACQGK (UniProt P04075) | -0.187 | -0.104
AGL_P35573_767_EVPQMCIPGKIEEVVLEAR (UniProt P35573) | -0.292 | -0.537
ASPSCR1_Q9BZE9_224+225_GDLSRPEDADTSGPCCEHTQEK (UniProt Q9BZE9) | -0.786 | -1.37
ATP13A1_Q9HD20_410_ATTGLKPVDSGCVAYVLR (UniProt Q9HD20) | 0.133 | 0.0894
ACSL3_O95573_85_SVNSLDGLASVLYPGCDTLDK (UniProt O95573) | 0.0339 | 0.289
AIP_O00170_121+122_HCCGVAQMR (UniProt O00170) | -0.298 | -1.16
ACTR3B_Q9P1U1_408_DYEEYGPSICR (UniProt Q9P1U1) | 0.154 | 0.0944
AFG3L2_Q9Y4W6_313_DVAGCEEAKLEIMEFVNFLK (UniProt Q9Y4W6) | -0.324 | -0.391
ARHGEF6_Q15052_319_VGGCLLSLMPHFK (UniProt Q15052) | -0.297 | -0.105
AKR1B1_P15121_299+304_VCALLSCTSHK (UniProt P15121) | -0.497 | -2.06
ANAPC1_Q9H1A4_1074_LLQLCQR (UniProt Q9H1A4) | -0.0436 | 0.000425
